Screens (PubChem)
Shown are actives, neighbours in structure and some others; about 1.3% of the full set was active somewhere.
NCOA3 inh = human NCOA3 inhibition; Q9Y6Q9; HEK293 GAL4-SRC3 luciferase reporter, luminescence; inhibition, % at 3.6 µM; 360,000 compounds, 0.17% hits; AID 588352;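 active = inhibition above a per-campaign cutoff, the mean of all compounds plus 3 SD, cut at about 60% in these data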;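 also: 0% = DMSO-treated cells and 100% = gossypol-treated cells at 36 µM; higher means less SRC3-driven luciferase light from the GAL4 reporter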
SRC2 inh = inhibits human steroid receptor coactivator 2 | HEK293 GAL4-SRC2 luciferase reporter, luminescence | 370,000 compounds, 0.17% hits | Q15596 | inhibition, % at 9 µM | AID 651957;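 active = inhibition above the mean inhibition of all tested compounds plus 3 SD, set per campaign, cut at about 52% in these data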;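 also: 0% = DMSO treated cells and 100% = cells given Gossypol at 36 µM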
NCOA1 inh = inhibitors of human steroid receptor coactivator 1 (SRC1). Q15788. 360,000 compounds, 0.12% hits. HEK293 GAL4-SRC1 luciferase reporter, luminescence. inhibition, % at 3.6 µM;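 active = inhibition above the campaign mean plus 3 SD, with each screening campaign given its own cutoff, cut at about 60% in these data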;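 also: 0% = DMSO treated cells and 100% = gossypol at 36 µM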
NR5A2 inv ag = inverse agonists of human LRH-1 (NR5A2) | HEK293T StAR-luciferase reporter, LRH-1 transfected, 24 h | 360,000 compounds, 0.13% hits | inhibition, % at 3.6 µM | O00482 | AID 602396;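 active = inhibition above the mean inhibition of all tested compounds plus 3 SD, cut at about 73% in these data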;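 also: 0% = DMSO wells and 100% = reporter-only cells lacking LRH-1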
Gli-Sufu block = antagonists of Gli-Sufu signaling; Sufu-KO-LIGHT fibroblasts, Gli luciferase reporter luminescence; AID 588413; inhibition, % at 5 µM; 340,000 compounds, 0.74% hits;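 active = inhibition above about 55%, limit read from the data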;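 also: 0% = DMSO-treated cells and 100% = wells with medium but no cells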
COUP-TFII inh = NR2F2 (human) inhibition, primary screen. HEK293T NGFI-A luciferase reporter, luminescence. inhibition, % at 8.6 µM. 370,000 compounds, 0.7% hits. AID 686940;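 active = inhibition above a per-plate cutoff, mean inhibition of test wells between control levels plus 3 SD, cut at about 38% in these data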;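 also: cells cotransfected with COUP-TFII expression vector driving the NGFI-A reporter; 0% = median of COUP-TF2 test wells and 100% = reporter-only cells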
Gal4-VP16 ctr = inhibits VP16 reporter, flagging COUP-TFII antagonist hits; 2,500 compounds, 25% hits; HEK293 Gal4-VP16 luciferase reporter, luminescence; shares compounds with COUP-TFII inh; AID 687007; inhibition, % at 8.5 µM; in the data active = inhibition above about 13%
NR2F2 inh conf = COUP-TFII (NR2F2) inhibition, confirmation assay. shares compounds with COUP-TFII inh. HEK293 NGFI-A luciferase reporter, luminescence. inhibition, % at 8.5 µM. 2,500 compounds, 45% hits;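 active = mean inhibition over three repeats above a set limit taken from the earlier primary screen, cut at about 38% in these data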;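 also: 100% = cells given the luciferase reporter alone without the COUP-TF2 vector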
Starred values were filed as active, the others as inactive; / = not tested or not shown.

SMILES	NCOA3 inh	SRC2 inh	NCOA1 inh	NR5A2 inv ag	Gli-Sufu block	COUP-TFII inh	Gal4-VP16 ctr	NR2F2 inh conf
CCc1c(-c2ccccc2OC)ncn1Cc1cccc(-c2ccccc2)c1	/	27.6	/	19.0	/	51.3*	5.6	16.5
CCN(CC)S(=O)(=O)c1cc(NC(=O)c2ccc3c(c2)NC(=O)C(C)S3)ccc1C (stereo not drawn)	17.4	36.1	-7.2	18.2	3.7	60.6*	9.0	47.2*
CCN(c1ccccc1)S(=O)(=O)c1cc(C(=O)Nc2ccc(F)c(F)c2)ccc1F	12.0	3.3	13.5	33.6	4.9	44.3*	-9.0	28.2
COC(=O)[C@H](C(C)C)N1CCc2nnn(CC3CCCCC3)c2-c2cc(F)ccc2S1(=O)=O	/	9.9	/	/	/	3.5	/	/
CC(=O)NC(c1ccco1)c1ccc2cccnc2c1O (stereo not drawn)	31.2	/	7.8	43.1	-9.8	/	/	/
COc1ccc(-c2csc3ncnc(NCCCO)c23)cc1	59.4	19.8	67.0*	23.6	-2.2	44.4*	14.1*	23.9
CCCOc1ccc(/C=N/Nc2ccccc2[N+](=O)[O-])c(O)c1	46.8	-16.6	35.6	-2.8	30.1	44.1*	-47.9	46.5*
CCN(CC)c1ccc(S(=O)(=O)Nc2cc(Cl)ccc2Cl)cc1NC(=S)NC(=O)C1CCCC1	7.1	11.2	5.0	-3.5	10.7	14.3	/	/
COC(=O)[C@]12C[C@H](CC(=O)N3CCC(c4ccccc4)CC3)C(=O)N(Cc3ccco3)C1=C[C@H](C(C)C)O[C@@H]2C1CC1	/	10.0	/	/	/	-0.2	/	/
COc1ccc(S[C@]2(C(=O)N3CCOCC3)CC(=O)N(c3ccc(C#N)cc3)[C@@H]2c2ccc(OC)cc2)cc1	/	-30.5	/	/	/	-8.6	/	/
CCCNC(=O)c1ccc(N2CCC3(CC2)CC(c2ccccc2)=NO3)c(NC(=O)c2ccccc2)c1	5.4	18.4	10.3	2.2	17.7	17.2	/	/
OCCCNc1ncnc2scc(-c3ccc(Cl)cc3)c12	38.6	50.6	49.8	15.2	-11.3	38.3*	0.3	13.8
COc1ccc(CNCC(O)(c2ccccc2)c2ccc(F)cc2)cc1OC (stereo not drawn)	26.6	19.5	2.1	22.5	17.4	15.4	/	/
CCc1ccc(C(=O)Nc2ccc(OC)c(S(=O)(=O)N3CCCCC3)c2)cc1	19.8	30.4	9.7	22.6	-4.7	57.8*	-2.4	33.9
Cc1ccc(CN2C(C(=O)NC3CCCC3)CSCCS2(=O)=O)cc1 (stereo not drawn)	/	6.0	/	/	/	-4.7	/	/
COCCN=c1scc(-c2ccc3c(c2)NC(=O)CO3)n1/N=C(\C)c1ccc(O)cc1	15.1	23.1	-7.8	11.3	-4.7	37.9*	-8.4	0.4
O=C(O)c1cccc(CSc2nnc(COc3ccccc3)o2)c1	-12.7	44.8	5.8	-9.1	10.0	41.0*	34.6*	17.7
CCOc1ccc(Oc2ccccc2NC(=O)CSCC(=O)Nc2cc(C)on2)cc1	17.6	13.2	-1.5	23.3	-8.8	50.5*	4.5	38.0*
Cc1cc(NC(=O)CS(=O)(=O)c2cn(Cc3cccc(Br)c3)c3ccccc23)no1	5.8	4.3	-0.9	-8.3	/	47.5*	-4.1	0.3
COC1=C[C@H](C(=O)NCc2ccccn2)[C@@]2(C)Cc3ccccc3[C@H]2CC1=O	/	-16.5	/	/	/	-0.5	/	/
CCCC(=O)NC(c1ccc2c(c1)OCO2)c1cc(Cl)c2cccnc2c1O (stereo not drawn)	37.7	/	19.1	-11.8	31.6	/	/	/
N#Cc1cc2ccccc2nc1SCC(=O)Nc1ccc(S(=O)(=O)N2CCCC2)cc1	23.5	14.4	-20.4	-2.3	10.8	38.7*	-7.8	2.0
CCN1/C(=C/c2ccc3cc(C)ccc3[n+]2CC)Sc2ccccc21	55.1	-29.8	65.1*	95.7*	88.7*	85.5*	1.4	78.8*
CC(C)(C)C(=O)Nc1ccc(N2CCN(c3ccc(C(F)(F)F)cn3)CC2)nc1	6.5	11.4	1.5	-8.6	29.1	-0.3	/	/
COC(=O)[C@]12C[C@H](CC(=O)N3CCN(C(=O)c4ccco4)CC3)C(=O)N(Cc3cccc4ccccc34)C1=C[C@H](C(C)(C)C)O[C@@H]2C	/	10.1	/	/	/	22.8	/	/
SMILES	NCOA3 inh	SRC2 inh	NCOA1 inh	NR5A2 inv ag	Gli-Sufu block	COUP-TFII inh	Gal4-VP16 ctr	NR2F2 inh conf
COc1ccc(CN2CN3Cc4cc(OC)ccc4C3CS2(=O)=O)cc1 (stereo not drawn)	/	5.8	/	/	/	0.3	/	/
COc1cccc(CNc2ncnc3ccc(-c4c(C)noc4C)cc23)c1	37.6	-1.1	35.2	20.7	16.8	-49.1	/	/
CCN(CC)c1nc2ccccc2[nH]c1=O	3.1	-9.9	16.2	4.8	-6.8	-14.2	/	/
O=C(CNS(=O)(=O)c1cc2ccccc2s1)N1CCN(c2ccccn2)CC1	/	12.2	/	/	/	14.6	/	/
O=C(CCCN1C(=O)/C(=C\c2ccccc2)SC1=S)Nc1ccc(O)cc1	0.5	28.2	-1.5	1.9	14.9	14.0	/	/
COc1ccc(C(C)=O)cc1CSc1nnc(Nc2ccccc2)s1	38.2	9.4	6.8	22.9	26.1	49.9*	3.0	36.3
Cc1ccc2nc(-c3ccccc3)cn2c1	36.3	67.3*	27.7	11.1	18.1	52.8*	-4.5	21.4
COc1ccc(C(C)=O)cc1CSc1nnc(Nc2ccc(C)cc2)s1	18.6	17.1	11.4	-18.1	3.6	42.1*	10.1	21.5
CC(=O)c1cc(-c2cccc(C#N)c2)c(=O)n2c1CCC2	/	-26.5	/	/	/	3.9	/	/
COc1ccc(CN2CCN(C(=O)c3ccc(S(=O)(=O)NCc4ccco4)cc3)CC2)cc1	7.3	11.2	15.7	39.7	-1.6	45.2*	4.8	30.6
O=C(c1cccs1)N1CCN(c2nc3ccccc3s2)CC1	-5.5	-3.5	-23.1	11.0	-8.0	-4.6	/	/
O=C(Nc1ccc(Cl)c(Cl)c1)C1CCN(c2ncccn2)CC1	/	-10.6	/	/	/	15.5	/	/
CCN(CC)S(=O)(=O)c1ccc(Cl)c(NC(=O)COC(=O)c2cccn2C)c1	13.4	-5.2	-25.8	-15.8	0.6	38.5*	-11.3	5.9
O=C(NN=Cc1ccccc1C(F)(F)F)c1cc(-c2ccc(Cl)cc2)n[nH]1	/	-9.1	/	/	/	-7.8	/	/
O=C(CNc1ccccc1F)Nc1cc(S(=O)(=O)N2CCCCC2)ccc1Cl	9.6	11.8	-6.1	-14.7	-5.0	-38.9	/	/
C=CCN1C(=O)[C@H](CC(=O)N2CCN(C(=O)c3ccco3)CC2)[C@@]2(C(=O)OCC)CCCC=C12	/	27.8	/	/	/	2.5	/	/
C=C1C(=O)[C@]23C[C@H]1CCC2[C@@]1(C)C(C[C@@H]3O)[C@](C)(C(=O)OC)CC[C@@H]1OC(C)=O (stereo partly drawn)	45.1	58.9*	22.7	83.1*	/	48.6*	63.8*	52.0*
COc1ccc(NC(=O)C2Cc3c(-c4ccc(Cl)cc4)ccnc3O2)cc1OC (stereo not drawn)	14.1	30.0	18.0	28.7	/	64.1*	6.6	54.0*
O=C(Nc1nc(-c2ccc(S(=O)(=O)N3CCCCCC3)cc2)cs1)c1ccccc1	28.6	16.0	26.2	10.8	24.6	54.5*	4.1	33.6
Cc1cccc(OCC(=O)Nc2ccc3c(c2)nc(CCN2CCN(c4ccccn4)CC2)n3C)c1	8.7	29.9	5.1	17.3	53.2	52.2*	1.6	36.1
